Results reported in PubChem BioAssay (NCI).
“And” between values parts separate entries of the source, which are not always exact repeats. Equal entries are not always repeated. Compounds without any hit were thinned out: in the full panel of roughly 83,000, 20% have a hit.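 Assay: single dose, 48 h. Readout: percent growth (0 = no net growth; negative = cell death). Active: <10.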 A number with no mark means an inactive call. The source made the active and inactive calls.

Each molecule was assayed on NCI-H23 lung (assay: NCI-60 one-dose screen, 48 h (100 = growth as untreated, 0 = no growth, -100 = all killed)). Conditions: 4.75 µM.
Description: Growth inhibition of the NCI-H23 human Non-Small Cell Lung tumor cell line is measured as a screen for anti-cancer activity. Cells are grown in 96 well plates and exposed to the test compound for 48 hours. Compounds are tested at a single concentration, which is 10^-5 M for most compounds. The reported endpoint is percent growth (GI% or GIPRCNT), where numbers from 0 - 100% represent growth inhibition, and numbers from -100% - 0 represent cell death. For example, a value of 40 represents 60% growth inhibition. A value of 0 means no net growth occurred over the course of the experiment. A value of -40 indicates 40% of cells at the beginning of the experiment died by the end of the experiment. A value of -100 means all cells are dead at the end of the experiment.
NCI-60 Human Tumor Cell Lines Screen was performed using the standard one-dose NCI protocol, which is described in more detail at https://dtp.cancer.gov/discovery_development/nci-60/default.htm.
Compounds with GIPRCNT values below 10 were considered active. Activity score was based on GIPRCNT using the following formula: […]
Score is 0 for GIPRCNT values of 100 or above, 50 for GIPRCNT values of 0, and 100 for GIPRCNT values of -100.

SMILES	growth
CC(=O)OCC1OC([S-])C(OC(C)=O)C(OC(C)=O)C1OC(C)=O.[Au+].c1ccc(CN2[CH-]N(Cc3ccccc3)C(c3ccccc3)=C2c2ccccc2)cc1	3.45% (active)

Same assay, conditions: 10 µM

SMILES	growth
CC(=O)OCC1OC([S-])C(OC(C)=O)C(OC(C)=O)C1OC(C)=O.[Au+].c1ccc(CN2[CH-]N(Cc3ccccc3)C(c3ccccc3)=C2c2ccccc2)cc1	2.04% (active)

Same assay, conditions: 10 µM unless noted

SMILES	growth
Oc1cc(Cl)ccc1Oc1ccc(Cl)cc1Cl	7.13% (active)
O=C(NC(Cl)=C(Cl)Cl)P(=O)(c1ccccc1)c1ccccc1	105%
C[C@]12CC[C@@H](OC(=O)N(CCCl)N=O)C[C@@H]1CC[C@@H]1[C@@H]2CC[C@]2(C)C(=O)CC[C@@H]12	74.7%
CCN1C(=O)NC(=O)C(C)(N2C(=O)c3c(F)c(F)c(F)c(F)c3C2=O)C1=O (stereo not given)	32.3%
CCC(Br)(CC)C(=O)NC(N)=O	108%
O=[N+]([O-])c1ccc2scc3c4ccccc4nc-3c2c1	30.7%
Nc1nc(=S)nc(N)[nH]1	89.5%
N#Cc1ccc(Cl)cc1	111%
ClC1OC(Cl)(Cl)C(Cl)(Cl)OC1(Cl)Cl (stereo not given)	98.6%
C=CCOC(=O)C(Br)CC (stereo not given)	99%
COc1cc2c(cc1OC)[C@@H]1C(=O)c3ccc4c(c3O[C@@H]1CO2)C[C@H](C(C)C)O4	34.2%
O=c1[nH]c(=O)n(Cl)c(=O)n1Cl	99.2%
CCOC(=O)c1cncn1C(C)c1ccccc1 (stereo not given)	118%
CC(=O)Cc1ccc2c(c1)OCO2	93.9%
O=C(O)c1cc([N+](=O)[O-])cc([N+](=O)[O-])c1	107%
COc1ccc(C(C#N)C(C)=O)cc1 (stereo not given)	97.9%
CC[C@H](C)[C@H](NC(=O)c1ncccn1)C(=O)N(C)[C@H](C[C@@H](OC(C)=O)c1nc(C(=O)N[C@@H](Cc2ccccc2)C[C@H](C)C(=O)OC)cs1)C(C)C	40.9%
O=C1NC(=O)C(=C/C=C/c2ccccc2)C(=O)N1	-49% (active)
CC1=C2[C@H]3OC(=O)[C@@H](C)[C@@H]3CC[C@@]2(C)C=CC1=O	54.5%

SMILES	growth
COc1ccc(N(CC(=O)NCCC[Te]c2ccccc2)C(=O)c2ccccc2)cc1	0.588% (active)
C(=NC1CCCCC1)=NC1CCCCC1	106% and 31.1%
CC(=O)C(N)Cc1ccccc1 (stereo not given)	98.3%
C=C[Se]CC(=O)/C=C/c1ccccc1	70.1%
CC[C@H](C)[C@H](NC(=O)CN(C)C)C(=O)N(C)[C@H](C[C@@H](OC(C)=O)c1nc(C(=O)NC23CC(C(=O)OC)(C2)C3)cs1)C(C)C	33.3%
C=CC1CN2CCC1CC2C(O)c1ccnc2ccccc12 (stereo not given)	24.4%
CCCCCCCCCCCCCCCCCC1OCC(COC(=O)O[C@@H](C(=O)O[C@H]2C[C@@]3(O)[C@@H](OC(=O)c4ccccc4)[C@@H]4[C@]5(OC(C)=O)CO[C@@H]5C[C@H](O)[C@@]4(C)C(=O)[C@H](OC(C)=O)C(=C2C)C3(C)C)[C@@H](NC(=O)c2ccccc2)c2ccccc2)O1 (stereo not given in full)	40.3%
CNC(=O)CCl	101%
CN(C)C(=S)SSC(=S)N(C)C	98.9% and 138%
O=P(O)(Nc1ccccc1)Nc1ccccc1	91.1%
CCCCOC(N)=O	100%
COCC1OC2OC3C(COC)OC(OC4C(COC)OC(OC5C(COC)OC(OC6C(COC)OC(OC7C(COC)OC(OC8C(COC)OC(OC1C(O)C2O)C(O)C8O)C(O)C7O)C(O)C6O)C(O)C5O)C(O)C4O)C(O)C3O (stereo not given) (tested in a mixture with another compound)	102%
COc1ccc2c(c1)C1(C)CCN(C)CC(C1)C2O (stereo not given)	98.1%
COc1cc(-c2ccc(N)c(OC)c2)ccc1N	101%
O=c1c2ccccc2nc(-c2ccccc2Cl)n1-c1nnc(C(F)(F)F)s1	-0.336% (active)
CC1=C(C)C(=O)O[C@@H]([C@](C)(O)[C@]2(O)CC[C@@]3(O)[C@@H]4C[C@H]5O[C@]56CC=CC(=O)[C@]6(C)[C@H]4CC[C@]23C)C1	-22% (active)
CCCCCCCCCCCCCCCCCCn1cc[n+](C)c1	-48.9% (active) and -44.3% (active)
OCCNC1CCCCC1	108%
CC[CH2][Sn]([Cl])([Cl])[CH2]CC.Oc1ccccc1C=NCCN=Cc1ccccc1O	56.4% and 34.2%
